Source: PubChem BioAssay (National Center for Advancing Translational Sciences (NCATS))
HCMV antiviral: human cytomegalovirus inhibition | HFF cells, HCMV-luciferase reporter, 72 h; stronger effect = lower value | activity change, negative = inhibition, % at 57.5 µM | 410,000 tested, 4.5% active | AID 1259415; in the data active = activity change below about -60%; inconclusive = no clear call, values can overlap the other calls; inactive = above about -39%; note: % is set by controls: 0 for no effect and ±100 for the full control effect
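HFF cells seeded 16 h at 37C, treated with compounds, infected with luciferase-reporter HCMV at MOI 1 PFU/cell; luciferase read at 72 h post infection, normalized to buffer-only and Salinomycin controls.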
Shiga inhibitor: inhibitors of Shiga toxin in Vero cells; Vero cells, Shiga toxin protein synthesis inhibition reporter; inhibition, % at 38.7 µM; 290,000 tested, 9.2% active; in the data active = inhibition mostly above about 28%, no sharp cut-off; inactive = mostly below about 43%; note: 0% is about no effect
Pf growth 96h: P. falciparum growth inhibition at 96 hour, primary screen for plastid delayed-death inhibitors | P. falciparum luciferase reporter growth, 96 h | Potency, µM (top dose mostly 28.7 µM), for inactives: top-dose activity change, negative = inhibition, hits mostly inhibitors | 320,000 tested, 6.9% active | AID 504834; note: potency is the fitted concentration of half-maximal effect; % is set by controls: 0 for no effect and ±100 for the full control effect
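Erythrocytes infected with luciferase-expressing P. falciparum were dispensed at 2% hematocrit and 0.05% parasitemia (final), then incubated with compounds 96 hours at 37 C in 5% CO2. Luminescence after detection reagent addition reported growth.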
Cycloheximide cs: affects cycloheximide protein synthesis inhibition readout, counter-screen. cell reporter, cycloheximide protein synthesis inhibition counterscreen. max response, %. 300,000 tested, 12% active; in the data active = max response mostly above about 13%, no sharp cut-off; inactive = mostly below about 14%; note: read at 38.3 µM for the half of the compounds with a filed dose; 0% is about no effect
Pf growth 48h: P. falciparum growth inhibition at 48 hours (one generation); P. falciparum luciferase growth in erythrocytes, 48 h; Potency, µM (top dose mostly 28.7 µM), for inactives: top-dose activity change, negative = inhibition, usual class: inhibitors; 310,000 tested, 5.9% active; note: potency is the fitted concentration of half-maximal effect; % is set by controls: 0 for no effect and ±100 for the full control effect
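Luminescence readout; reporter = integrated firefly luciferase in P. falciparum. RBC culture at 2% hematocrit, 0.1% parasitemia final, 37 C/5% CO2; decreased signal taken as growth inhibition.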
HCV inh: HCV inhibition; Huh7.5.1 HCVcc-Cre infection, luciferase reporter, 44 h; Potency, µM (highest dose often 41.8 µM), for the others: at the top dose activity change, negative = inhibition, hits mostly inhibitors; 340,000 tested, 3.4% active; AID 651820; note: potency is the fitted concentration of half-maximal effect; % is set by controls: 0 for no effect and ±100 for the full control effect
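Cells (1,000/well) were plated 4 h before compound, then infected with HCVcc-Cre virus (~0.5 moi). After 44 h further culture, infection was read as luciferase luminescence following a 15 min substrate incubation at room temperature.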
* marks the source's active call; other numbers are inactive results; [ ] = another dose, or the depositor's remark. Most compounds without a hit are left out; they make up all but 21% or so of the library. Unless noted, calls come from the whole dose curve; as a rule, active = well fitted inhibition curve with a large enough effect; inconclusive = small, poorly fitted or top-dose-only effect, or another doubt; inactive = no such curve, though single readings can be large or run the other way.

`CCOC(=O)C1CCN(c2nc3ccccc3nc2C(C#N)C(=O)OC(C)COC)CC1` (stereo not given) gave HCMV antiviral -15, Shiga inhibitor -4, Pf growth 96h inconclusive, Cycloheximide cs -2, Pf growth 48h 8.3µM* and HCV inh inconclusive.
Screening Cc1ccc2c(c1)c1c3n2CCN(C(=O)c2ccc(C(F)(F)F)cc2)C3CCC1 (stereo not given) returned HCMV antiviral -1.
For COc1ccc(C(=O)Nc2cc(-c3ccc(C)cc3)no2)cc1 the results were HCMV antiviral -32, Shiga inhibitor 16, Pf growth 96h 30%, Cycloheximide cs 9, Pf growth 48h 28% and HCV inh -15%.
`O=C(Nc1ccc2c(c1)OCCO2)C1CCCN(S(=O)(=O)Cc2ccccc2)C1` (stereo not given) gave HCMV antiviral 74, Shiga inhibitor 72*, Pf growth 96h 0%, Cycloheximide cs 56* and HCV inh inconclusive.
Screening CC(C)NC(=O)[C@H](CSCc1ccccc1)N1Cc2ccccc2C1=O returned HCMV antiviral 5, Shiga inhibitor -10, Pf growth 96h -2%, Cycloheximide cs -1, Pf growth 48h 5% and HCV inh 16%.
O=S(=O)(NC1CCCC1)c1ccc(S(=O)(=O)N2CCc3ccccc32)cc1 was read as HCMV antiviral -99*, Shiga inhibitor -3, Cycloheximide cs -3, Pf growth 48h 7% and HCV inh inconclusive.
For C=CCn1c(SCC(=O)Nc2ccc(-c3nc4ccc(C)cc4s3)cc2)nnc1-c1ccncc1 the results were HCMV antiviral 172, Shiga inhibitor 39, Pf growth 96h inconclusive, Cycloheximide cs 19*, Pf growth 48h 127% and HCV inh 1%.
COc1ccccc1-c1nc2c(c(SCC(=O)N3CCCCC3)n1)Cc1c(CO)cnc(C)c1O2 was read as HCMV antiviral inconclusive, Shiga inhibitor -1, Pf growth 96h 1.7µM*, Cycloheximide cs -1, Pf growth 48h 10µM* and HCV inh inconclusive.
`CCOC(=O)c1[nH]c(C)c(CCC(=O)Nc2ccc(C(C)=O)cc2)c1C` gave HCMV antiviral 7.
`Nc1nc(SCC(=O)Nc2ccc([N+](=O)[O-])cc2Br)n[nH]1` gave HCMV antiviral 10, Shiga inhibitor -4, Pf growth 96h 23%, Cycloheximide cs 1, Pf growth 48h 24% and HCV inh -9%.
`CC(C)(C)c1ccc(O)c(CN2CCN(c3ccccc3)CC2)c1` gave HCMV antiviral -13, Shiga inhibitor -26, Pf growth 96h 1%, Cycloheximide cs -1, Pf growth 48h 2.1µM* and HCV inh -4%.
For C[C@H]1[C@@H](NS(=O)(=O)c2ccc(Br)cc2)CC[C@@]23CCCN2C(=O)CCC[C@@H]13 the results were HCMV antiviral 4.
`Cc1ccc(Cl)cc1N(C)C(=O)c1noc2c1CCCCC2` gave HCMV antiviral -64*.
CC[C@]1(O)C[C@H]2CN(CCc3c([nH]c4ccccc34)[C@@](C(=O)OC)(c3cc4c(cc3OC)N(C=O)[C@H]3[C@@](O)(C(=O)OC)[C@H](OC(C)=O)[C@]5(CC)C=CCN6CC[C@]43[C@@H]65)C2)C1 was read as Pf growth 96h 9.5µM* and Pf growth 48h 0.085µM*.
`CC(=O)Nc1cccc(OCc2ccc(S(=O)(=O)Cc3ccccc3)cc2)c1` gave HCMV antiviral 43, Shiga inhibitor 64*, Pf growth 96h inconclusive, Cycloheximide cs 40*, Pf growth 48h -20% and HCV inh inconclusive.
COc1ccc(/C=N/Nc2ccc([N+](=O)[O-])cc2)cc1O was read as HCMV antiviral 124, Shiga inhibitor 80*, Pf growth 96h 17%, Cycloheximide cs 26*, Pf growth 48h 0%[0.00184 µM] and HCV inh -24%.
Screening COc1ccc(CCNC(=S)N2CCN(S(=O)(=O)c3ccc(C)cc3)CC2)cc1 returned HCMV antiviral -98*, Pf growth 96h 2.6µM*, Pf growth 48h 2.9µM* and HCV inh inconclusive.
CCc1cccc(NC(=O)Cn2nc(-c3ccc(OC)cc3)ccc2=O)c1 was read as HCMV antiviral 19.
N#C/C(=C(/O)Cc1ccccc1)P(=O)(c1ccccc1)c1ccccc1 was read as HCMV antiviral -5, Shiga inhibitor 15, Pf growth 96h -4%, Cycloheximide cs -1, Pf growth 48h 3% and HCV inh 20%.
COc1ccccc1/C=C/CN1CCC(n2nccc2NC(=O)CCc2ccccc2)CC1 was read as HCMV antiviral inconclusive, Shiga inhibitor -14, Pf growth 96h inconclusive, Cycloheximide cs 7, Pf growth 48h inconclusive and HCV inh 3.5µM*.
Cc1cccc(C(=O)Nc2ccc(C(=O)N/N=C/c3ccco3)cc2)c1 was read as HCMV antiviral -2 and HCV inh -21%.
Screening COC(=O)/C(=C1/Oc2ccc(C(C)(C)C)cc2S1)C(F)(F)F returned HCMV antiviral inconclusive, Shiga inhibitor 10, Pf growth 96h inconclusive, Cycloheximide cs 50*, Pf growth 48h 57% and HCV inh 6%.
Screening COc1ccccc1NC(=O)CN(Cc1ccco1)C(=O)c1cc2ccccc2o1 returned Shiga inhibitor 16, Pf growth 96h -27%, Cycloheximide cs -2 and Pf growth 48h -22%.
Screening CCOC(=O)C1CCN(CC(=O)Nc2cc(C)c3c(=O)oc4ccccc4c3n2)CC1 returned HCMV antiviral 11.
CCC(=O)Nc1ccc(NC(=S)Nc2ccccc2)cc1 was read as HCMV antiviral inconclusive, Shiga inhibitor -18, Pf growth 96h 12µM*, Cycloheximide cs -6, Pf growth 48h 26% and HCV inh 12%.
`Nc1cc(=O)[nH]c(SCc2cccc3ccccc23)n1` gave HCMV antiviral 6, Shiga inhibitor -12, Pf growth 96h 39%, Cycloheximide cs 7, Pf growth 48h inconclusive and HCV inh -22%.
Screening CSCc1c(C(=O)N2CCCc3ccccc32)oc2ccccc12 returned HCMV antiviral -13, Pf growth 96h -53%, Pf growth 48h 12µM* and HCV inh inconclusive.
`Cc1ccc(Cn2c(CO)cnc2SCC(=O)Nc2cccc(F)c2)cc1` gave HCMV antiviral -12.
Screening O=C(CSc1nc2ccccc2c(=O)n1-c1ccc(OC(F)F)cc1)NCc1cccs1 returned HCMV antiviral -31, Shiga inhibitor -7, Pf growth 96h inconclusive, Cycloheximide cs 2, Pf growth 48h inconclusive and HCV inh -7%.
CNC(=O)Oc1ccc2ncccc2c1 was read as HCMV antiviral -23, Shiga inhibitor -18, Pf growth 96h -5%, Cycloheximide cs -7, Pf growth 48h -13% and HCV inh 4%.
For CCC(CC)C(=O)Nc1nc(-c2ccc3c(c2)CCN3C(=O)C2CC2)c(C)s1 the results were HCMV antiviral -102*, Shiga inhibitor -6, Pf growth 96h inconclusive, Cycloheximide cs -5 and HCV inh inconclusive.
